Screening results deposited in PubChem BioAssay by The Scripps Research Institute Molecular Screening Center.
HTR5A inv ag = inverse agonist of human HTR5A in OPRM1-OPRD1 counter-screen; AID 504634; inhibition, % at 9.3 µM; 0.083% of 340,000 active; HTR5A cell line, luminescence, inverse agonism; in the data active means inhibition mostly above about 23%, no sharp cut-off; inactive means mostly below about 18%;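 further: 0% = cells with DMSO and 100% = no-cell wells with DMSO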
MOR-DOR inv ag-1 = inverse agonist of human OPRM1-OPRD1 heterodimerization; inhibition, % at 9.3 µM; 0.21% of 340,000 active; AID 504357; cell-based MOR-DOR heterodimer luminescence, inverse agonism; in the data active means inhibition above about 22%, passing the limit was not always enough;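 further: 0% = cells with DMSO and 100% = wells without cells with DMSO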
Target sequence (P35372 whole entry, looked up): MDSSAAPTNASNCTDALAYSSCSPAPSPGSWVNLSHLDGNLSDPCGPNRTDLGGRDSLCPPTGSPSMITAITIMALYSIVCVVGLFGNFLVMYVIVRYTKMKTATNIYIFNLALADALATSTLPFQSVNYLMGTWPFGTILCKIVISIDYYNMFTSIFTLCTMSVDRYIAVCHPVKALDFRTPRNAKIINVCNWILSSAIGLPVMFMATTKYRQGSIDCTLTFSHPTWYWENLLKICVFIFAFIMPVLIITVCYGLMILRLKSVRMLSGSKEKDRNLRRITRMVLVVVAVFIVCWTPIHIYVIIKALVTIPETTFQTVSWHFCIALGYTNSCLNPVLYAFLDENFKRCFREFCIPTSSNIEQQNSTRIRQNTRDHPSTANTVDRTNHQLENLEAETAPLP
Target sequence (P41143 whole entry, looked up): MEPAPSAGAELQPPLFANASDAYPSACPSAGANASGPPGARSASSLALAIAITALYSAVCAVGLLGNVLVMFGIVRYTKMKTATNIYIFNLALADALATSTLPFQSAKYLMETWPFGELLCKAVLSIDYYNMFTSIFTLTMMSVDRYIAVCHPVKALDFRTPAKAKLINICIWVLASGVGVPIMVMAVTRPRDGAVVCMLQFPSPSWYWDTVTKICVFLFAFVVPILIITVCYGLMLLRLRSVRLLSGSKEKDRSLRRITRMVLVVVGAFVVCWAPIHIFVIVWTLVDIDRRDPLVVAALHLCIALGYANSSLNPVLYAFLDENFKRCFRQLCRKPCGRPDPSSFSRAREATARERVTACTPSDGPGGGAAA
MsrA act = activates bovine MsrA enzyme | purified bovine MsrA, absorbance read-out | activation, % at 10.6 µM | 0.3% of 360,000 active; in the data active means activation above about 7.5%;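 further: 0% = vehicle and 100% = reference activator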
MOR-DOR ag = OPRM1-OPRD1 heterodimerization agonism. P35372+P41143. cells, luminescence. activation, % at 9.3 µM. 0.3% of 340,000 active; in the data active means activation above about 18%;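 further: 0% = vehicle-treated cells and 100% = reference agonist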
MsrA inh = inhibitors of bovine MsrA; purified bovine MsrA, absorbance read-out; inhibition, % at 15.5 µM; 0.75% of 360,000 active; AID 651718; in the data active means inhibition above about 4.5%;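 further: 0% = vehicle wells with enzyme and 100% = reference inhibitor wells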
HTR5A ag ctr = HTR5A agonism, opioid heterodimer counter-screen. HTR5A agonist assay, luminescence, cell-based. activation, % at 9.3 µM. 0.61% of 340,000 active. AID 504692; in the data active means activation mostly above about 9.5%, no sharp cut-off; inactive means mostly below about 7.6%;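 further: 0% = cells with vehicle only and 100% = reference agonist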
MOR-DOR inv ag-2 = counter-screen for HTR5A inverse agonists: OPRM1-OPRD1 heterodimerization inverse agonism; shares compounds with HTR5A inv ag; U2OS counter-screen cells, complementation luminescence; inhibition, % at 9.3 µM; 190 tested, under 10 active; AID 504912;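 further: 0% = cells with DMSO and 100% = wells without cells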
HTR5A inv conf = HTR5A (human) inverse agonism, confirmation | shares compounds with HTR5A inv ag | HTR5A-expressing cells, luminescence | inhibition, % at 9.3 µM | 190 tested, under 10 active | AID 504916;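 further: 0% = cells with DMSO and 100% = no cells with DMSO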
* hit, by the source's call. Hits are enriched below; roughly 1.9% of the tested compounds scored in any of these assays. Unless noted, how the calls were made is not given here.

How did CN1C(=O)[C@@]2(C3=C(CCCC3=O)OC3=C2C(=O)OC2(CCCCC2)C3)c2ccccc21 do in these assays?
MsrA inh: -1

What do the screens show for `COc1cccc([C@@H](NC(=O)C(F)(F)F)[C@@H]2CCCC=C2c2ccccc2)c1`?
MsrA inh: 0

Results for Oc1c(C(c2ccccn2)N2CCCCC2)cc(Cl)c2cccnc12 (stereo not given) ?
HTR5A inv ag: 29*; MOR-DOR inv ag-1: -43; MsrA act: 0; MOR-DOR ag: 9; MsrA inh: -1; HTR5A ag ctr: -10; MOR-DOR inv ag-2: 6; HTR5A inv conf: 5

How did COc1ccc(-c2nnn3c2C2c4cc(-c5cccc(F)c5)ccc4CCN2C(=O)C3)cc1 (stereo not given) do in these assays?
MsrA inh: 2

What do the screens show for `COCCN1C(=O)CN(S(C)(=O)=O)CC1(C)C(=O)NC(C)C` (stereo not given)?
MsrA inh: 0

How did CCN=C1NC(c2ccccc2C(F)(F)F)C(C(=O)OC)=C(C)N1Cc1ccc(C(F)(F)F)cc1 (stereo not given) do in these assays?
MsrA inh: -1

Results for CCC1(C)Cc2ccccc2-c2c1c(=O)n(-c1ccc(C)cc1)c1nnnn21 (stereo not given) ?
HTR5A inv ag: 40*; MOR-DOR inv ag-1: 5; MsrA act: -4; MOR-DOR ag: -1; MsrA inh: 0; HTR5A ag ctr: -1; MOR-DOR inv ag-2: -120; HTR5A inv conf: -24

Results for C=CCn1c(Cc2cccc3ccccc23)n[nH]c1=S ?
HTR5A inv ag: 28*; MOR-DOR inv ag-1: -4; MsrA act: -10; MOR-DOR ag: 1; MsrA inh: -1; HTR5A ag ctr: -8; MOR-DOR inv ag-2: 2; HTR5A inv conf: 2

How did O=C(Nc1nnc(-c2ccccc2)o1)c1nc2ccccc2s1 do in these assays?
HTR5A inv ag: 41*; MOR-DOR inv ag-1: 11; MsrA act: -2; MOR-DOR ag: -2; MsrA inh: 3; HTR5A ag ctr: -15; MOR-DOR inv ag-2: inactive; HTR5A inv conf: 1

Results for COCCOC(=O)C1=C(C)OC(N)=C(C#N)C1c1ccc2c(c1)OCO2 (stereo not given) ?
HTR5A inv ag: 33*; MOR-DOR inv ag-1: 11; MsrA act: 1; MOR-DOR ag: -2; MsrA inh: 1; HTR5A ag ctr: -9; MOR-DOR inv ag-2: -26; HTR5A inv conf: -14

What do the screens show for `COCCN(C(=O)c1ccccc1Oc1ccccc1)c1c(N)n(CC(C)C)c(=O)[nH]c1=O`?
HTR5A inv ag: 35*; MOR-DOR inv ag-1: 8; MsrA act: -5; MOR-DOR ag: -2; MsrA inh: -2; HTR5A ag ctr: -14; MOR-DOR inv ag-2: -415; HTR5A inv conf: -5

Results for COC(=O)C1=C(C)N(C)C(=NCc2cccc(C(F)(F)F)c2)NC1c1ccccc1C(F)(F)F (stereo not given) ?
MsrA inh: -1

Results for O=[N+]([O-])c1ccc(/C=N/Nc2ccc3ccccc3c2)o1 ?
HTR5A inv ag: 28*; MOR-DOR inv ag-1: -51; MsrA act: -8; MOR-DOR ag: 7; MsrA inh: 0; HTR5A ag ctr: -11; MOR-DOR inv ag-2: -71; HTR5A inv conf: 18

Results for COC(=O)c1cc(S(=O)(=O)NCC2CCN(CCc3cccs3)CC2)cn1C ?
HTR5A inv ag: 41*; MOR-DOR inv ag-1: 6; MsrA act: -15; MOR-DOR ag: -1; MsrA inh: 0; HTR5A ag ctr: 0; MOR-DOR inv ag-2: -21; HTR5A inv conf: -2

What do the screens show for `Cc1c(N2C(=O)/C(=C/c3ccc(N(C)C)cc3)N(C)C2=S)c(=O)n(-c2ccccc2)n1C`?
HTR5A inv ag: 29*; MOR-DOR inv ag-1: 8; MsrA act: -8; MOR-DOR ag: -2; MsrA inh: 2; HTR5A ag ctr: -7; MOR-DOR inv ag-2: inactive; HTR5A inv conf: -12

What do the screens show for `O=C(CN1CCN(S(=O)(=O)c2ccc(F)cc2)CC1)NC1CCCC1`?
HTR5A inv ag: 35*; MOR-DOR inv ag-1: 7; MsrA act: -1; MOR-DOR ag: -1; MsrA inh: -1; HTR5A ag ctr: 0; MOR-DOR inv ag-2: -17; HTR5A inv conf: 6

Results for Cc1cc(=O)[nH]c(NN=Cc2c(Cl)cccc2Cl)n1 ?
HTR5A inv ag: -20; MOR-DOR inv ag-1: 13; MsrA act: 5; MOR-DOR ag: -2; MsrA inh: 1; HTR5A ag ctr: 5

What do the screens show for `CC(=O)N1c2ccccc2-c2nc3ccccc3n2C1C` (stereo not given)?
HTR5A inv ag: 32*; MOR-DOR inv ag-1: 17; MsrA act: -4; MOR-DOR ag: -4; MsrA inh: 0; HTR5A ag ctr: -8; MOR-DOR inv ag-2: -8; HTR5A inv conf: 0

Results for CC1Nc2ncnc(N3CCOCC3)c2N(Cc2ccccc2)C1=O (stereo not given) ?
HTR5A inv ag: -5; MOR-DOR inv ag-1: 3; MsrA act: 2; MOR-DOR ag: -1; MsrA inh: 2; HTR5A ag ctr: -2

Results for O=S1(=O)N=C(N(CCO)/N=C/c2ccc(Cl)cc2)c2ccccc21 ?
HTR5A inv ag: 5; MOR-DOR inv ag-1: -17; MsrA act: 0; MOR-DOR ag: 3; MsrA inh: 0; HTR5A ag ctr: -1

Results for COCCn1c(SCC(=O)NNC(=O)c2cc(Cl)ccc2OC)nnc1-c1ccncc1 ?
HTR5A inv ag: 43*; MOR-DOR inv ag-1: 6; MsrA act: 0; MOR-DOR ag: -1; MsrA inh: -1; HTR5A ag ctr: -18; MOR-DOR inv ag-2: -24; HTR5A inv conf: -154

Results for Cn1c(N=Nc2ccc(N3CCOCC3)cc2)[n+](C)c2ccccc21 ?
HTR5A inv ag: 37*; MOR-DOR inv ag-1: 14; MsrA act: -1; MOR-DOR ag: -3; MsrA inh: 0; HTR5A ag ctr: -14; MOR-DOR inv ag-2: -76; HTR5A inv conf: -36

Results for COc1cccc(/C=N/n2c(-c3ccco3)nc3ccccc3c2=O)c1 ?
HTR5A inv ag: 8; MOR-DOR inv ag-1: 9; MsrA act: -1; MOR-DOR ag: -2; MsrA inh: 2; HTR5A ag ctr: -3

How did Cc1ccc(NC(=S)N/N=C2/CCCCc3ccccc32)cc1 do in these assays?
HTR5A inv ag: 44*; MOR-DOR inv ag-1: -3; MsrA act: -4; MOR-DOR ag: 0; MsrA inh: 1; HTR5A ag ctr: -15; MOR-DOR inv ag-2: -231; HTR5A inv conf: -44
